# Assay results reported in ChEMBL document CHEMBL4808148, “HDAC6 screening dataset using tau-based substrate in an enzymatic assay yields selective inhibitors and activators” (2021).
# The whole screen tested about 5,600 compounds, of which about 390 (7%) showed an effect of 50% or more. The list comes from a sample in which strong results are over-represented; it also holds similar structures and randomly drawn compounds. Starred links: 1 amine or outer side, 2 acyl side, 3 side chain; linkers in the order of their positions; H or OH if unused. Positions of bridges follow the written chain, without caps; N, C: chain ends. Non-standard residues stand in square brackets, D forms with d. Residues, ends and D or L forms follow the SMILES beside them. *: point of attachment. pTerphenylCO(4''-OnC5H11) = CCCCCOc1ccc(-c2ccc(-c3ccc(C(=O)*)cc3)cc2)cc1; Orn(4R-OH,5R-OH) = O=C([C@H](C[C@@H](O)[C@@H](O)N[*:3])N[*:1])[*:2]; hTyr(3S-OH,4S-OH) = N[C@H](C(=O)O)[C@H](O)[C@@H](O)c1ccc(O)cc1; Pro(3S-OH,4S-Me) = C[C@H]1CN[C@H](C(=O)O)[C@H]1O; Hyp = O=C(O)[C@@H]1C[C@@H](O)CN1
# Target: T1, Protein deacetylase HDAC6 (Homo sapiens) (UniProt Q9UBN7)
# T1 sequence (whole entry): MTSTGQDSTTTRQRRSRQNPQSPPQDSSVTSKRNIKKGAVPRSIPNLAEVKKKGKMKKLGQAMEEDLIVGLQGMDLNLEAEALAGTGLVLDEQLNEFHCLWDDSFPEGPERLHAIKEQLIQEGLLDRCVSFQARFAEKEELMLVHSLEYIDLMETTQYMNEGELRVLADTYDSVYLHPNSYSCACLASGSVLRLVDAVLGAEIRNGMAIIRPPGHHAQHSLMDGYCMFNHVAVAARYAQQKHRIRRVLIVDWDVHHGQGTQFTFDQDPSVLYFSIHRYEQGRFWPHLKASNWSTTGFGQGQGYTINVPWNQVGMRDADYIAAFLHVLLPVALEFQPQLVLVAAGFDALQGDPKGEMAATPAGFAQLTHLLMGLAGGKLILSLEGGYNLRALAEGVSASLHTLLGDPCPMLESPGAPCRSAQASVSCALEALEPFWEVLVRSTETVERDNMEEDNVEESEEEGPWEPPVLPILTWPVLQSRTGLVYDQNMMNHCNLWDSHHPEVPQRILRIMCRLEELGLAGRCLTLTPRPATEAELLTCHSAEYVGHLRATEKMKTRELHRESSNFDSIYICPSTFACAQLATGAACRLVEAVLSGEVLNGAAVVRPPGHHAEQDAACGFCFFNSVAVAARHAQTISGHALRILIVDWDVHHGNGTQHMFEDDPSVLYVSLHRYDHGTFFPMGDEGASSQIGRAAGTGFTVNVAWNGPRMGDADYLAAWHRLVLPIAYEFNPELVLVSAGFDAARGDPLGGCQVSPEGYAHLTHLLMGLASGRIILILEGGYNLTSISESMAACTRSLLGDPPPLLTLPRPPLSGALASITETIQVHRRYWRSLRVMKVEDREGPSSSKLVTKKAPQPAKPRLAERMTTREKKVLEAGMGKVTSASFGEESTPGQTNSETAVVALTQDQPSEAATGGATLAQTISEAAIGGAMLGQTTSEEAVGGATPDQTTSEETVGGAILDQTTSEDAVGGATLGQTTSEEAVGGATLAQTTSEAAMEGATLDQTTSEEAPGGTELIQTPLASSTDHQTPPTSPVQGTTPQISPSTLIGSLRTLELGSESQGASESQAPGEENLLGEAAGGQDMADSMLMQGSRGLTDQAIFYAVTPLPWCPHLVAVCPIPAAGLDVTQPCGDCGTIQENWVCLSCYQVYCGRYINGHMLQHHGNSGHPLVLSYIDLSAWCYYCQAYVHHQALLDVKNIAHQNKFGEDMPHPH
# Details: at 10 µM
row,SMILES,inhibition
1,CCN(CC)CCCCC(NC(=O)c1ccc([N+](=O)[O-])cc1)c1ccccc1 (stereo unspecified),-1.83%
2,O=C(NCCN1CCC(n2c(=O)[nH]c3ccccc32)CC1)c1cc2cc(F)ccc2[nH]1,22.7%
3,Cn1c(C#N)ccc1-c1ccc2c(c1)C(C)(C)OC(=S)N2,12.5%
4,O=C(O[C@@H]1C[C@@H]2C[C@H]3C[C@H](C1)N2CC3=O)c1c[nH]c2ccccc12,61.3%
5,O=C(/C=C/c1ccc2ccccc2n1)c1ccncc1,91.9%
6,CC(C)Oc1ccc(-c2cnc3c(-c4ccnc5ccccc45)cnn3c2)cc1,-2.96%
7,C[C@H](N)C(=O)N[C@@H](CCC(N)=O)C(=O)O (H-Ala-Gln-OH),-3.39%
8,OC(CNc1ccccc1)Cn1c2ccc(Br)cc2c2cc(Br)ccc21 (stereo unspecified),-9.16%
9,Cc1ccccc1OCC(O)CNCCOc1ccc(C(N)=O)cc1 (stereo unspecified),0.61%
10,NC/C(=C/F)CCc1ccc(F)cc1,46.9%
11,CCCCCCOc1nsnc1C1=CCCN(C)C1,21.1%
12,C[C@H]1C[C@@H]2[C@H]([C@@H](O)C[C@@]3(C)[C@H]2CC[C@]3(O)C(=O)COC(=O)CCC(=O)O)[C@@]2(C)C=CC(=O)C=C12,27.4%
13,CC(=O)Nc1ccc(C(=O)NC(C)(C)C)cc1,9.15%
14,"CCCCCOc1ccc(-c2ccc(-c3ccc(C(=O)N[C@H]4C[C@@H](O)[C@@H](O)NC(=O)[C@@H]5[C@@H](O)[C@@H](C)CN5C(=O)[C@H]([C@@H](C)O)NC(=O)[C@H]([C@H](O)[C@@H](O)c5ccc(O)cc5)NC(=O)[C@@H]5C[C@@H](O)CN5C(=O)[C@H]([C@@H](C)O)NC4=O)cc3)cc2)cc1 ({pTerphenylCO(4''-OnC5H11)}-[Orn(4R-OH,5R-OH)]T[Hyp][hTyr(3S-OH,4S-OH)]T[Pro(3S-OH,4S-Me)]; lactam 1-C)",16.9%
15,CC(=O)O[C@H]1C[C@@H]2CC[C@@H]3[C@H](CC[C@@]4(C)[C@H]3C[C@H](N3CC[N+](C)(C)CC3)[C@@H]4OC(C)=O)[C@@]2(C)C[C@@H]1N1CC[N+](C)(C)CC1,-3.02%
16,CC(C)COC(=O)c1ccc(N)cc1,82.8%
17,O=C1C=Cc2cc(Br)ccc2C1=O,48.5%
18,CC(CC(c1ccccc1)c1ccccc1)NC(C)(C)C (stereo unspecified),13.9%
19,c1ccc2c(c1)Nc1ccccc1S2,74.6%
20,O=[N+]([O-])c1ccc(Cl)c([N+](=O)[O-])c1,15.2%
21,Cn1cccc1/C=C1\C(=O)NC(=O)c2ccccc21,61.5%
22,O=C(O)c1ccccc1C(=O)Nc1ccc(-c2ccccc2)cc1,68%
23,COc1cccc2c1C(=O)c1c(O)c3c(c(O)c1C2=O)C[C@@](O)(/C(CO)=N/NC(=O)CCCCCN1C(=O)C=CC1=O)C[C@@H]3O[C@H]1C[C@H](N)[C@H](O)[C@H](C)O1,26.7%

row,SMILES,inhibition
1,NCCCC[C@H](N)C(=O)O,-8.14%
2,CC(C)CN(C[C@@H](OP(=O)(O)O)[C@H](Cc1ccccc1)NC(=O)O[C@H]1CCOC1)S(=O)(=O)c1ccc(N)cc1,7.63%
3,CN1CCN(c2cccc3[nH]c(=O)oc23)CC1,26.1%
4,Cc1nc(Cn2cnc3c2c(=O)n(C)c(=O)n3C)no1,24.3%
5,CCOC(=O)c1ccccc1OC(N)=O,7.12%
6,O=C(NCCN1CCC2(CC1)C(=O)NCN2c1cccc(F)c1)c1ccc(F)c(F)c1,7.38%
7,O=C(CNC(=O)c1ccc(Cl)cc1)NO,42.6%
8,Cc1nc[nH]c1CCN,0.18%
9,C[C@H](N)Cc1c[nH]cn1,7.87%
10,CCN1CCN(Cc2ccc(C(=O)Nc3ccc(C)c(Oc4ccc5c(c4)CC(=O)N5)c3)cc2C(F)(F)F)CC1,42.8%
11,c1ccc(-c2cnn3cc(-c4ccc(OCCN5CCOCC5)cc4)cnc23)cc1,92.3%
12,CC(=O)N1CCC(NC(=O)c2ccc(F)cc2)CC1,13.7%
13,CNC(=O)COC(=O)NCCC1CCN(c2cccc(C)n2)CC1,23.1%
14,O=C(CCCl)NCCc1ccccc1,11.9%
15,CN1c2c(oc(=O)n(-c3ccccn3)c2=O)-c2ccccc2S1(=O)=O,16.6%
16,CCCC(=O)c1cc(F)ccc1OCC(O)CNC(C)(C)C (stereo unspecified),-1.16%
17,CCN(CC)CCNC(=O)c1ccccc1I,13.2%
18,O=c1[nH]c2ccccc2c(=O)n1CCCN1CCN(c2ccccc2)CC1,8.65%
19,CCN1C[C@H](C)n2c(c(O)c3c(=O)n(Cc4ccc(F)c(Cl)c4)nc(C(=O)NC)c32)C1=O,19.2%
20,CCCCN(CC)c1c([N+](=O)[O-])cc(C(F)(F)F)cc1[N+](=O)[O-],10.6%
21,O=c1c(O)c(-c2ccc(O)c(O)c2)oc2cc(O)cc(O)c12,98.5%
22,COc1cc2c(cc1OC(C)C)[C@H](c1ccc(Cl)cc1)N(c1ccc(N(C)C[C@H]3CC[C@H](N4CCN(C)C(=O)C4)CC3)cc1)C(=O)C2,17.5%
23,O=C(O)CC1CC(c2ccccc2)=NO1 (stereo unspecified),32.1%
